Here are results for 108 compounds from ChEMBL document CHEMBL4513216, “Probing the Open Global Health Chemical Diversity Library for Multistage-Active Starting Points for Next-Generation Antimalarials” (ACS Infect Dis, 2020).

Hit rate of the full screen: of about 69,000 compounds, about 8,600 (12%) showed an effect of 50% or more. This excerpt belongs to a sample that is enriched for strong results.

The test system of the experiment is Plasmodium berghei. Kind of experiment: Screen against P. berghei liver stage (PbLuc), transformed with Luciferase, at 10uM. The class given is functional, HepG2. The settings on record: tested at 10 uM.
Consider `CC(C)c1nnc2n1CCN(Cc1ccc3c(c1)OCCO3)C2`, for which the INHIBITION is listed as -41.4%.
As for `CS(=O)(=O)NC1CCCN(C(=O)Nc2cccnc2)C1` (stereo not drawn), the INHIBITION is 37.3%.
Consider `Cc1cc(C)n(CC2CN(CC(=O)N3CCNC3=O)CCO2)n1` (stereo not drawn), for which the INHIBITION is recorded as -3.7%.
As for `CN(CC1CCN(CCO)CC1)CC(O)c1ccc(F)c(F)c1` (stereo not drawn), the INHIBITION is recorded as 49.9%.
On to `COC(=O)c1ccc(N(C(=O)c2cscn2)C(C)C)c(C)c1`, for which the INHIBITION was found to be 27%.
With `Cn1ccnc1CN1CCC(CCCc2ccccn2)(C(N)=O)CC1`, the INHIBITION is reported as -20.6%.
Turning to `c1ccc(NCc2ccc(Cn3ccnc3)cc2)nc1`, the INHIBITION was 6.7%.
Then `CC(COc1ccccc1)NS(C)(=O)=O` (stereo not drawn), with 52.6%; and `Cc1ccccc1N1CCCN(C(=O)CCCn2ccnc2C)CC1`, with 75.4%.
With `CCS(=O)(=O)NCC(Cc1cccc(F)c1)N1CCNC1=O` (stereo not drawn), the INHIBITION is 23.1%.
Take `CCc1ncc2c(n1)CN(c1cc(N3CCN(C)CC3)nc(N)n1)C2`: the INHIBITION is reported as 19.7%.
For `CCOc1ccc(NC(=O)N2CCOC(C(N)=O)C2)cc1Cl` (stereo not drawn), the INHIBITION is -16.9%.
`Cc1c(Br)cccc1C(=O)NCCC1CCCNC1` (stereo not drawn): the INHIBITION was found to be 28.6%.
As for `O=C(NCCn1ccnc1)c1ccn(-c2ccccc2)n1`, the figure is 1.78%.
As for `COCC(=O)NCc1nn(CCN2CCCC2)c(=O)c2ccccc12`, the figure is 31.3%.
`Cc1nn(C)c(C)c1C1CCCN1Cc1ccc(C(N)=O)cc1` (stereo not drawn): the INHIBITION is on record as 13.3%.
Consider `O=c1[nH]c2cn(-c3cccc(F)c3)c(=O)n2[nH]1`, for which the INHIBITION was 48%.
Regarding `CC(C)(C)c1cnc(CN2CCN(c3ncccn3)CC2)o1`, the INHIBITION is 24.3%.
On to `Cc1cc2c(N)nc(=O)n(CC(=O)Nc3ccccc3)c2s1`, for which the INHIBITION was 1.45%.
As for `COCCc1noc(CN2CCOC(CN(C)C)C2)n1` (stereo not drawn), the figure is 15.3%; as for `Cc1nnc2n1CCN(C(=O)c1cnc(C3CC3)s1)C2`, 53.9%.
Consider `Cc1cccc(CN2CCc3c(nc(N4CCCCC4C)[nH]c3=O)C2)n1` (stereo not drawn), for which the INHIBITION was found to be 18.2%.
In the case of `Cc1nc(C2CN(C)CCO2)cc(N2CCC(CO)CC2)n1` (stereo not drawn), the INHIBITION stood at 32.8%.
`O=C(NCCc1c[nH]cn1)c1ccccc1C1CCNC1` (stereo not drawn): the INHIBITION is reported as 24.4%.
For the compound `CCCc1nc2c(c(C)c(C)n2Cc2cccnc2)c(N)c1CC`, the INHIBITION is listed as 75.2%.
For `CN(C(=O)CNC(=O)CC(C)(C)C)C1CCN(c2ccccn2)CC1`, the INHIBITION is recorded as -11.5%.
Then `CCC(C)(CC(=O)O)NC(=O)Cc1ccccc1F` (stereo not drawn), with 64.2%; and `COc1nc2ccccc2cc1CN1CCC(CNS(C)(=O)=O)C1` (stereo not drawn), with 7.15%; and `COc1cnc(CSc2nnc(C)s2)cc1OCC(=O)NC1CCCC1`, with 43.3%.
With `CCn1nc(CC(C)C)cc1C(=O)NCc1c(C)cc(C)nc1OC`, the INHIBITION worked out at 47.3%.
For the compound `Cc1c(-c2cc(C(F)(F)F)nc(N3CCC(N)CC3)n2)cnn1C`, the INHIBITION is listed as 50.8%.
As for `N#Cc1cccc(N2CCC(CO)(CCCc3ccccc3)CC2)n1`, the INHIBITION was 22%.
Take `CC(C)n1cnnc1SCCN(C)c1ccccc1`: the INHIBITION amounted to -34.8%.
As for `Cc1cccc(C(=O)N2CCC(c3n[nH]c(C4CC4)n3)CC2)c1`, the INHIBITION was 44.1%.
Regarding `CCNC(=O)[C@@H]1CCCN1[C@@H](C(=O)NC)c1ccccc1`, the INHIBITION came to -1.12%.
For `Cc1nn(C)c(N(C)C)c1CNC(C)COc1ccc(F)cc1F` (stereo not drawn), the INHIBITION is recorded as -41.6%.
Consider `COCC1CN(S(=O)(=O)N(C)C)Cc2ncn(CC3CC3)c21` (stereo not drawn), for which the INHIBITION was 5.56%.
On to `COc1ccc(-c2cnc3c(c2)CN(C2CC2)C(=O)CCN3)cc1`, for which the INHIBITION is given as 7.09%.
As to `CN(C)Cc1cccc(-c2cccnc2C(=O)NCc2ccco2)c1`, the INHIBITION amounted to 2.7%.
As for `CN(C)C(=O)N1CC2(CCNCC2)c2cc(Cl)ccc21`, the INHIBITION stood at 83.5%.
For `CN1CC2(CCN(Cc3ncc[nH]3)CC2)CC1=O`, the INHIBITION was determined as 53.7%.
Consider `CCC1(C)Cc2ccccc2-c2nc(NCCO)nc(O)c21` (stereo not drawn), for which the INHIBITION is on record as 20.9%.
For the compound `CC(O)CN1CCN(C(=O)c2cc(Cl)cc3cccnc23)CC1` (stereo not drawn), the INHIBITION was 2.75%.
Consider `CCc1csc(C2CCCN(C(=O)c3ccncc3)C2)n1` (stereo not drawn), for which the INHIBITION is recorded as 6.1%.
With `COC1COC2(CCN(Cc3ccccc3Cl)CC2)C1` (stereo not drawn), the INHIBITION turned out to be -40.3%.
Regarding `CSCC(CCO)Nc1nc(C(F)F)nc2ccccc12` (stereo not drawn), the INHIBITION is reported as -49%.
Consider `CCc1nc(CN(C)C2CCN(CCn3cccn3)C2)no1` (stereo not drawn), for which the INHIBITION was 14.1%.
As for `CCS(=O)(=O)N1CCCC2(CCCN2C(=O)c2cn(C)cn2)C1` (stereo not drawn), the INHIBITION is reported as 61.9%.
Take `CCc1cnc(N)nc1NC(C)c1cnn(C)c1` (stereo not drawn): the INHIBITION stood at 17.8%.
Then `O=C1CCNc2cc3c(cc2CN1Cc1ccco1)OCO3`, with 4.82%; and `CCN(Cc1ccncc1)c1cc(C2CCN2C(C)=O)nc(C)n1` (stereo not drawn), with 19.775%; and `CCn1cc(-c2cc(C(F)(F)F)nc(NC3CCCC3)n2)c(C)n1`, with 68.7%.
In the case of `Cc1ccc(N2CCC3(CCCN(C(=O)c4cccnc4)C3)C2)nn1` (stereo not drawn), the INHIBITION is given as 53.5%.
As for `c1cnc2[nH]c(C3CCCC3)c(CN3CCOCC3)c2c1`, the figure is 33.7%; as for `Cn1cc(C(=O)CC2CCCN2C(=O)c2ccncc2F)cn1` (stereo not drawn), 10%.
Take `Cc1nc2c(c(C)c1CC(=O)NCc1cccs1)c(=O)[nH]n2C`: the INHIBITION is reported as -0.219%.
For `COCCn1/c(=N\C(=O)CN(C)S(C)(=O)=O)sc2cc(OC)ccc21`, the INHIBITION was found to be 2.29%.
In the case of `Cc1cccnc1NCCNC(=O)c1cnc(-c2ccccn2)nc1O`, the INHIBITION is recorded as 92.1%.
On to `Cc1nc(NC(=O)c2cccnc2N2CCOCC2)sc1C`, for which the INHIBITION is 62.9%.
As to `Cc1nc(C)n(CC2CN(CCOc3ccccc3C#N)CCO2)n1` (stereo not drawn), the INHIBITION was found to be -15.5%.
As to `CCc1nccn1C1CCCN(C(=O)c2ccc3c(c2)OCO3)C1` (stereo not drawn), the INHIBITION was determined as 34.9%.
For the compound `CC(C)N(C)Cc1noc2c1CN(C(=O)c1ccsc1)CC2`, the INHIBITION is -18.5%.
As for `CCn1c(CN(C)Cc2cnc(C)s2)nc2cc(F)ccc21`, the INHIBITION is given as -2.09%.
Turning to `NC(=O)N1CC[C@H](O)[C@@H]1Cc1ccccc1`, the INHIBITION was 46.9%.
Turning to `NS(=O)(=O)c1cnn(CC(=O)Nc2c(Cl)cccc2Cl)c1`, the INHIBITION worked out at 42.3%.
As for `O=C(NCCNCC1CNc2ccnn2C1)c1ccc(F)cc1` (stereo not drawn), the figure is 32.4%; as for `CNC(=O)[C@@H](c1ccccc1F)N1CCC[C@H]1C(=O)NC1CC1`, 0.734%; as for `Cc1occc1C(=O)N1CCOCC2(CCN(C3CCOCC3)C2)C1` (stereo not drawn), 43.9%.
Take `CO[C@H]1CN(C(=O)OC(C)(C)C)CC1NCc1ccn(C)c1` (stereo partly drawn): the INHIBITION is listed as 39.6%.
In the case of `CCCc1nc(CNC(C)Cn2cccn2)cs1` (stereo not drawn), the INHIBITION is listed as -31.5%.
For `COC(=O)CN1CC(c2nc(Cc3ccccc3)no2)C1`, the INHIBITION came to -14.6%.
As for `CNC(=O)Nc1cc(-c2ccc(Br)cc2)nn1CCO`, the figure is -4.74%; as for `CCOC(=O)CC(c1ccc(OC)cc1)c1c(O)n[nH]c1C` (stereo not drawn), -14.9%; as for `Cc1cc(C(=O)NCc2cnn(C)c2C)nc(N2CCCCCC2)n1`, -7.53%.
Then `COc1cc(CNCCc2cnn(C)c2)cc2c1OCO2`, with -3.75%; and `COc1cccc(COCC(=O)N2CCCC(c3ccn[nH]3)C2)c1` (stereo not drawn), with 45.7%.
For `COc1cccc(CNC(=O)c2cc(C)nc(N3CCCCC3)n2)c1`, the INHIBITION is recorded as 4.97%.
Then `CCC(Nc1ccc(CCN2CCCCC2)cc1)C(N)=O` (stereo not drawn), with 57.2%; and `CSCc1noc(CNC(=O)C2CCN(C(=O)C3CCCC3)CC2)n1`, with -26%; and `CCCc1cc(CNC2CCN(c3cc(C)nc(N)n3)CC2)on1`, with 71.1%.
`CCN(CC1=CCN(C)CC1)C(=O)CCOC`: the INHIBITION is 29.5%.
With `CC(=O)N1Cc2nccn2CC(CNC(=O)c2cccnc2)C1` (stereo not drawn), the INHIBITION amounted to -48.4%.
On to `Cc1cc(C(=O)N(C)Cc2cccs2)nc(N2CCCC2)n1`, for which the INHIBITION amounted to -33.7%.
In the case of `CC(=O)N1Cc2cnc(C(C)(C)C)nc2C1`, the INHIBITION was 19.8%.
Then `CSc1nc(N)c2c(n1)N=C1COC(=O)C1C2c1cccc(Cl)c1` (stereo not drawn), with 15.9%.
Then `O=S(=O)(CCN1CCN(c2ccccc2O)CC1)c1ccc(Cl)cc1`, with -36.3%; and `Cc1cc(C(=O)N2CCc3nc(N4CCOCC4)nc(C)c3C2)c(C)o1`, with 55.7%.
As to `O=C(N1CCOCC1)[C@@]12CCO[C@@H]1CCN(CCN1CCCCC1)C2`, the INHIBITION is recorded as -22.9%.
With `CN1CCCC(CCC(=O)N2CCc3c(nc(CC4CC4)[nH]c3=O)C2)C1` (stereo not drawn), the INHIBITION is listed as 49.3%.
As for `COCCN1CCc2cc(C(=O)NCC3CC3)c(NC(C)C)nc2CC1`, the INHIBITION is 51.6%.
As for `CCc1nc(CC(=O)NCC(Cc2ccc(F)cc2)C(N)=O)cs1` (stereo not drawn), the figure is 48.2%; as for `Cc1cnn(CC2CCCN2C(=O)c2sccc2-n2cnnn2)c1` (stereo not drawn), -29.1%; as for `CC(=O)NCC(=O)N1CCOC(c2cccc(N)n2)C1` (stereo not drawn), -24.4%.
With `COc1ccc(C2=Nn3c(CCN)nnc3-c3ccccc3C2)cc1`, the INHIBITION is recorded as 21.7%.
As for `Cc1nn(C)c(C)c1CN(C)S(=O)(=O)c1c(C)n[nH]c1C`, the INHIBITION is given as 53.5%.
Turning to `CNC(=O)[C@H]1CO[C@H]2CCN(Cc3ccc4ccccc4n3)C[C@H]2C1`, the INHIBITION is 50%.
Take `Cc1noc([C@@H]2C[C@H]3OCC[C@H]3N(Cc3sccc3C)C2)n1`: the INHIBITION came to 54.4%.
Regarding `c1ccc(CCN2CCCC(c3ccnc4nccn34)C2)cc1` (stereo not drawn), the INHIBITION was found to be 39.1%.
Turning to `CCOc1ccc(Cl)cc1NC(=O)N1CCC(n2cncn2)CC1`, the INHIBITION came to 47%.
On to `CCCC(O)CN1CC(C)(C)CN(C(=O)c2ccc(Cl)cc2)CC1=O` (stereo not drawn), for which the INHIBITION came out at 46.4%.
Take `OC1(CN2CCCCC2)CCN(c2cc(C(F)(F)F)ccn2)C1` (stereo not drawn): the INHIBITION is recorded as 33.9%.
With `Cc1cc(N2CCCC2c2nnc3n2CCCCC3)nc(C)n1` (stereo not drawn), the INHIBITION came to 23.6%.
Take `c1cnc(N2CCC3(CCN(CC4CCOC4)CC3)CC2)nc1` (stereo not drawn): the INHIBITION is reported as 15.6%.
Regarding `COc1ccc(-c2n[nH]c(C)c2CC(=O)NCCN2CCOCC2)cc1`, the INHIBITION was 29.3%.
With `CC(=O)N1CCCC1c1ccc(CN2CCOCC2)cn1` (stereo not drawn), the INHIBITION was determined as 35.625%.
Turning to `O=C(c1ccc2[nH]nnc2c1)N1CCC(Nc2cccnn2)CC1`, the INHIBITION is recorded as 33.3%.
Take `COCc1cc(O)nc(C2CCCN(Cc3cccc(OC)c3)C2)n1` (stereo not drawn): the INHIBITION is on record as 57.5%.
As for `CN(C)CCOCC1CN(C(=O)N2CCCC2)Cc2ccnn2C1` (stereo not drawn), the INHIBITION is 46.6%.
